# This is a sample that favours compounds with a hit; in the whole collection about 1.2% have one here.
# Sa ugtP lethal: compounds lethal to S. aureus RN4220 ugtP deletion mutant. OD600 growth, 16 h. growth inhibition, % (test concentration not listed). 330,000 tested, 0.54% active. AID 1259309; in the data active = growth inhibition above about 68%;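 note: plate controls were untreated wells for no effect and antibiotic for full effect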
# PrP UTR inh: inhibition of PrP 5' UTR reporter expression | cell-based PrP 5' UTR mRNA reporter, plate reader | inhibition, % (no concentration beside the values) | 340,000 tested, 0.35% active; in the data active = inhibition above about 52%; note: 0 = median of the neutral control wells
# PfHsp40 rescue: restores yeast growth despite PfHsp40 toxicity; S. cerevisiae expressing PfHsp40, growth rescue, ATP luminescence; growth rescue, % at 12.5 µM; 340,000 tested, 0.68% active; AID 504582; in the data active = growth rescue above about 28%, passing the limit was not always enough; inconclusive = no clear call, values can overlap the other calls;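 note: yeast W303a lacking pdr1 and pdr3 grown in galactose medium; growth measured after three days at 30 °C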
# Sa RN4220 lethal: S. aureus RN4220 growth inhibition | OD600, 16 h | inhibition, % (no concentration beside the values) | 330,000 tested, 0.33% active; in the data active = inhibition above about 85%;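 note: plate controls were untreated cells for no effect and reference antibiotic for full effect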
# TcdB inh: blocks C. difficile toxin B glycohydrolase activity. P18177. TcdB glycohydrolase enzymatic assay, plate reader. 350,000 tested, 0.24% active. inhibition, % at 9.99 µM; in the data active = inhibition above about 10%
# Target sequence (P18177 whole entry, looked up): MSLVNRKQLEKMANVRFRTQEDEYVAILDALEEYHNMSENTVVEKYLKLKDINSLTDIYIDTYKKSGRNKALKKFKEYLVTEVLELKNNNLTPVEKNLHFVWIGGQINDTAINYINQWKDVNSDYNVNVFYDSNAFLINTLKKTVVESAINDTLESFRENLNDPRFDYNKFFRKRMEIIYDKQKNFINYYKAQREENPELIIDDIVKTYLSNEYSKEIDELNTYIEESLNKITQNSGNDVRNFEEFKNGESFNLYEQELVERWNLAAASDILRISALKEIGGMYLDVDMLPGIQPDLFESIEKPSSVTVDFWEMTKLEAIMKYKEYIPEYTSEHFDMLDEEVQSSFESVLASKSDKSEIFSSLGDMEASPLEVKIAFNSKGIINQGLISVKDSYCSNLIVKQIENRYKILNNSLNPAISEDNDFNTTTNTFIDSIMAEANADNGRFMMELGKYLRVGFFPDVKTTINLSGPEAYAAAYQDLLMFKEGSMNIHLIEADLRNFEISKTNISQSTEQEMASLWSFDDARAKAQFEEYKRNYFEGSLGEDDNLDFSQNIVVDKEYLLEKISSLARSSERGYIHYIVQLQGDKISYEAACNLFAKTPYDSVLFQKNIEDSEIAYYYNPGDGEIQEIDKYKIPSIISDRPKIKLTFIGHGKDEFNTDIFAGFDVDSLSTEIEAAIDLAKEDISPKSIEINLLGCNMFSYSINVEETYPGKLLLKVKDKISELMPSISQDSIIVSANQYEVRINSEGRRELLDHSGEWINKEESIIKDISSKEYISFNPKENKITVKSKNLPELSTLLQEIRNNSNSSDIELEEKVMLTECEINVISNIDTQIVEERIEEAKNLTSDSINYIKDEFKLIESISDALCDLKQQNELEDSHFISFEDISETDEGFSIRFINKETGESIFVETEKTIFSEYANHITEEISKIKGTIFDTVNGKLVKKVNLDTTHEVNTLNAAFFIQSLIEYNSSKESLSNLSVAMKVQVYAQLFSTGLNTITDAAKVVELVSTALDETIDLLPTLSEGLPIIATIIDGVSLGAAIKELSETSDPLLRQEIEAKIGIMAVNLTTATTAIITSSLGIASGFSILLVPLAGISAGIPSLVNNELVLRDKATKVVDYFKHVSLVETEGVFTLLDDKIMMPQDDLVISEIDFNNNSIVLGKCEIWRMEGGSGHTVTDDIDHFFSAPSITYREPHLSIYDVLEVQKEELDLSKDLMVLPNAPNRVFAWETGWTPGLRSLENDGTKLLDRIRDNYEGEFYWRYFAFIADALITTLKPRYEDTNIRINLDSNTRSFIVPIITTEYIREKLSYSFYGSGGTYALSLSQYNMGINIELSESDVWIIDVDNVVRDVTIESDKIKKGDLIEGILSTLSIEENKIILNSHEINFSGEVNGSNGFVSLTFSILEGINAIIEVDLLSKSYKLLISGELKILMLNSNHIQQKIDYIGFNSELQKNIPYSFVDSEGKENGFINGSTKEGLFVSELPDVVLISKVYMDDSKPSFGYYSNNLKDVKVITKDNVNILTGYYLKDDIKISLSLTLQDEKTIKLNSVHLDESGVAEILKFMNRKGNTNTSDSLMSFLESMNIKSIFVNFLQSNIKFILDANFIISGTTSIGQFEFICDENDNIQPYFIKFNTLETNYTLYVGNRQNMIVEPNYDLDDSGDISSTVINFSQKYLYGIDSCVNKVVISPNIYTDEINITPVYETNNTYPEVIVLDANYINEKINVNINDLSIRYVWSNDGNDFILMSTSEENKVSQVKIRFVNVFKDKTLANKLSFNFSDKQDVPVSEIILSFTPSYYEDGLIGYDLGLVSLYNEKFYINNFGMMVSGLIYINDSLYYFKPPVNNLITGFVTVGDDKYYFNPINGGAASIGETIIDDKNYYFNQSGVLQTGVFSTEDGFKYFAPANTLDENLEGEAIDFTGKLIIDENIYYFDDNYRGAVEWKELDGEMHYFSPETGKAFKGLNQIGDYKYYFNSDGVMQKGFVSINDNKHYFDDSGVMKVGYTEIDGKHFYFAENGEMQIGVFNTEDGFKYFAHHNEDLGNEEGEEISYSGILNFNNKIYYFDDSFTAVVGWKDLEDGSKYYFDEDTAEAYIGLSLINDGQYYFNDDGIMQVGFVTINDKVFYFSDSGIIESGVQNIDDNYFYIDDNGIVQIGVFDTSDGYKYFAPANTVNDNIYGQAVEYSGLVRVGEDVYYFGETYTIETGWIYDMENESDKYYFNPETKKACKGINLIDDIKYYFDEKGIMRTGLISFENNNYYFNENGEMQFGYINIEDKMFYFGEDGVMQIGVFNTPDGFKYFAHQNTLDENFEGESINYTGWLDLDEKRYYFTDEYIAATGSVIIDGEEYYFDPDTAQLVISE
# * marks the source's active call; other numbers are inactive results; ? = inconclusive; / = no result given; + = active, no number; ! = not active in a repeat.
SMILES,Sa ugtP lethal,PrP UTR inh,PfHsp40 rescue,Sa RN4220 lethal,TcdB inh
O=C(CC(Sc1ccc(Br)cc1)C(=O)O)c1ccc(F)cc1 (stereo not drawn),92*,/,8,43,1
Cc1ccc(NC(=O)c2cc(N3C(=O)C=CC3=O)ccc2Cl)cc1C,12,-10,294*,12,/
Cc1csc2nc(O)c(C(=O)NC3CCCCC3)c(=O)n12,2,1,165*,6,1
Oc1nc(Nc2cccc(Cl)c2)sc1/C=C1\C=Nc2ccccc21,100*,-35,1,100*,0
Cc1ccc(C2=NS(=O)(=O)N(C)C(C(=O)NCc3ccccn3)=C2)cc1,-2,-10,1,5,6
Cc1noc(C)c1S(=O)(=O)Nc1ccc2c(c1)C(=O)N([C@@H](C)CO)C[C@H](C)[C@H](CN(C)C(=O)Nc1cccc3ccccc13)OCCCC[C@H](C)O2,/,/,/,/,0
Clc1cc2cccnc2c2ncccc12,-7,-9,116*,-4,1
Cc1ccc(S(=O)(=O)N(C)C[C@H]2Oc3c(NS(=O)(=O)c4cccs4)cccc3C(=O)N([C@H](C)CO)C[C@@H]2C)cc1,/,/,/,/,0
O=[N+]([O-])c1ccc(-c2nn(-c3ccccc3)cc2C=Nn2c(-c3ccncc3)n[nH]c2=S)cc1,9,/,/,15,/
COc1ccc2c3c([nH]c2c1)[C@H](CO)N(C(=O)CN(C)C)CC31CCN(CC2CCOCC2)CC1,/,/,/,/,0
CN(C)C(=O)[C@H]1[C@H](CO)[C@H]2Cn3c(ccc(C4=CCCC4)c3=O)[C@H]2N1Cc1ccc2c(c1)OCO2,/,/,/,/,0
CC(=NNC(=O)c1csc(C)c1C)c1ccc(C)s1,6,/,/,0,/
COC(=O)[C@@]12CCCCN1C(c1ccc(-c3ccc(C(C)=O)cc3)c(OC)c1)C1C(=O)N(C)C(=O)C12 (stereo partly drawn),4,/,/,4,/
COc1cccc(C(=O)NN=C/C(Br)=C/c2ccccc2)c1,-8,/,/,3,/
CCOc1ccc(CCNC(=O)c2cc(C)on2)cc1OCC,-5,-10,1,4,1
COCC#Cc1ccc2c(c1)O[C@H](CN(C)Cc1ccccc1)[C@@H](C)CN([C@@H](C)CO)S2(=O)=O,/,/,/,/,0
CCOC(=O)c1ccc(-c2ccc(CO)o2)cc1,-7,-116,1,4,/
CON=CCC(=O)c1ccc(-c2ccccc2)cc1,101*,/,/,32,/
O=C1Nc2ccccc2/C1=C\C(=O)c1ccccc1,98*,-19,2,98*,3
O=c1c(CO)cc(CO)cc(CO)c1O,4,-14,422*,0,0
O=C(Oc1ccc(N(C(=O)c2ccncc2)S(=O)(=O)c2cccs2)cc1)c1ccncc1,-3,-24,1,2,1
O=C(N[C@@H]1CC[C@H](CCn2cc(-c3cccnc3)nn2)O[C@@H]1CO)c1ccccc1F,/,/,/,/,0
Cc1ccc(C2=NS(=O)(=O)N(C)C(C(=O)NCc3cccs3)=C2)cc1,5,-22,0,9,19*
Oc1c(I)cc(Cl)c2cccnc12,100*,27,246*,99*,0
O=C(C[C@H]1CC[C@@H]2[C@H](COC[C@H](O)CN2Cc2ccccc2)O1)NCCCN1CCOCC1,/,/,/,/,-2
SMILES,Sa ugtP lethal,PrP UTR inh,PfHsp40 rescue,Sa RN4220 lethal,TcdB inh
O=[N+]([O-])c1ccc(Sc2cccc[n+]2[O-])c2nonc12,18,-19,683*,14,-2
CCCCNc1c(-c2ccc(-c3ccc(OC)cc3)c(OC)c2)nc2ccccn12,-33,-10,251*,1,0
CCCCCCCCOC(=O)c1c(CSC(=N)N)n(C)c2cc(Br)c(OC(C)=O)cc12,101*,/,/,100*,3
CO[C@@H]1CN(C)C(=O)c2cc(NS(C)(=O)=O)ccc2OC[C@@H](C)N(C(=O)C2CCCC2)C[C@@H]1C,/,/,/,/,0
Cn1cc(C(=O)C(=O)N2CCCc3ccccc32)c2ccccc21,2,-47,-1,3,3
CCC(C)NC(=O)CCC(=O)OC1O[C@H]2OC3(C)CC[C@H]4[C@H](C)CCC(C1C)C24OO3 (stereo partly drawn),-2,-21,101*,4,0
CCC(=O)N1CC2(CN(Cc3ccc(Cl)cc3)C2)c2c(n(C)c3cc(OC)ccc23)[C@H]1CO,/,/,/,/,0
C[C@H](CO)N1C[C@H](C)[C@H](CN(C)S(=O)(=O)c2ccc(F)cc2)Oc2ccc(NC(=O)CCCN(C)C)cc2C1=O,/,/,/,/,1
C=CCn1c(=O)c(C(=O)Nc2cccnc2)c(O)c2ccccc21,61,-4,-1,99*,/
CC(=O)N1CC[n+]2c(-c3ccc(Cl)cc3)csc21,18,-24,66*,0,1
Clc1ccc(C(Cc2nc3ccccc3[nH]2)=NNc2ccccc2)cc1,-15,/,/,-12,/
C[C@H](CO)N1C[C@H](C)[C@@H](CN(C)Cc2ccccc2)Oc2c(NC(=O)Nc3ccc(F)cc3)cccc2C1=O,/,/,/,/,0
COc1ccccc1NC(=S)NC(=O)/C=C/c1cccs1,+,-5,8,90,0
COc1cccc(C(=O)N/N=C(/c2ccccc2)c2ccccn2)c1,/,13,324*,/,/
Cc1cc(C)cc(NS(=O)(=O)c2ccc(-c3cnc(C4CC4)o3)cc2)c1,-4,67*,0,8,-2
ON=Cc1nc2cc(Cl)ccc2o1,-2,/,/,2,/
CC(C(=O)Nc1ccc(C(F)(F)F)cc1)N(C)CC(=O)N1CCN(Cc2ccccc2)CC1 (stereo not drawn),6,-4,0,4,3
CCc1nc2ccccc2c(=O)n1NC(=O)c1c(O)c2ccccc2n(CC)c1=O,30,3,181*,14,-1
CCCCCCCCC(=O)NNC(=O)c1c(O)c2ccccc2n(CCC)c1=O,98*,-12,0,98*,-1
CCn1c(N=Cc2c[nH]c3ccccc23)nc2ccccc21,-3,/,/,4,/
C=CCn1c(=O)c(C(=O)NCCc2ccccc2)c(O)c2ccccc21,28,6,94*,8,/
CCCC(=NNC(=O)c1csc(C)c1C)c1ccc(Cl)s1,2,/,/,3,/
COc1ccc(C(=O)NC(=S)NNC(=O)c2c(-c3ccccc3)noc2C)cc1OC,22,-14,31*,35,2
C[C@@H]1CN([C@H](C)CO)C(=O)c2cc(NC(=O)NC3CCCCC3)ccc2O[C@@H]1CN(C)Cc1ccc(Cl)c(Cl)c1,/,/,/,/,1
CCOc1ccc(NC(=O)c2cnccn2)cc1,3,-24,-1,0,/
SMILES,Sa ugtP lethal,PrP UTR inh,PfHsp40 rescue,Sa RN4220 lethal,TcdB inh
COc1ccc(C#Cc2ccc([C@H]3[C@H](CO)N4CCCCN(Cc5ccccc5F)C[C@@H]34)cc2)cc1,/,/,/,/,0
Cc1onc(-c2ccccc2)c1C(=O)NNC(=S)NC(=O)c1ccc2c(c1)OCO2,22,-20,48*,29,1
C[C@@H]1CN([C@@H](C)CO)S(=O)(=O)c2ccc(-c3ccncc3)cc2O[C@H]1CN(C)Cc1ccccc1,/,/,/,/,0
C[C@@H]1CN([C@@H](C)CO)C(=O)c2cc(NC(=O)NC3CCCCC3)ccc2O[C@H]1CN(C)S(=O)(=O)c1ccc(F)cc1,/,/,/,/,1
O=C(c1ccccc1)N1C(=O)C(c2ccccc2)Oc2ccccc21 (stereo not drawn),1,-10,234*,2,1
O=[N+]([O-])c1c(Nc2ccccc2O)ccc2nonc12,-1,-8,-1,8,13*
COC1OC2O[C@@]3(C)CCC4C(C)CCC(C1C)[C@@]24OO3 (stereo partly drawn),5,/,/,7,/
CO[C@H]1CN(C)C(=O)c2ccc(NC(C)=O)cc2OC[C@@H](C)N(Cc2cncnc2)C[C@H]1C,/,/,/,/,0

# Bioassay records from PubChem BioAssay.
